Sampled rows, rich in hits. Any-hit rate of the full collection: about 4.1%.
NALP1 yeast inh – inhibitors of NALP1 inflammasome in yeast; inhibition, % at 10 µM; S. cerevisiae NALP1/ASC/caspase-1 growth, X-gal OD620, 72 h; 280,000 tested, 0.61% active; in the data active = inhibition mostly above about 24%, no sharp cut-off; inactive = mostly below about 32%
tim23-1 inh – tim23-1 yeast growth inhibition | S. cerevisiae tim23-1 growth, BacTiter-Glo luminescence, 24 h | inhibition, % at 20 µM | 330,000 tested, 1.3% active | AID 463212;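 active = growth inhibition of the mutant yeast at or above 50%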;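 also: temperature-sensitive mutant grown at 25 °C; plate controls were DMSO-treated mutant yeast for no effect and medium wells lacking yeast for full effect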
NLRP3 yeast inh – blocks the NALP3 inflammasome reconstituted in yeast | Yeast reconstituted NLRP3/ASC/caspase-1, beta-gal luminescence, 24 h | inhibition, % at 10 µM | 330,000 tested, 0.39% active | AID 2825;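 active = inhibition of 50% or more; inactive = inhibition below 50%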;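 also: plate controls were induced DMSO wells for no effect and uninduced yeast grown without galactose for full effect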
tim10-1 inh – inhibits growth of tim10-1 mutant yeast | S. cerevisiae tim10-1 ts strain growth, BacTiter-Glo, 24 h | 330,000 tested, 2.2% active | inhibition, % at 20 µM;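 active = inhibition of at least 40%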;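 also: mutant grown at 25 °C; 0% = DMSO wells with yeast and 100% = wells holding no yeast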
TIM10 inh – growth inhibitors of TIM10 yeast strain | S. cerevisiae TIM10 strain growth, BacTiter-Glo luminescence, 24 h | inhibition, % at 10 µM | 330,000 tested, 1.4% active | AID 463195;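 active = inhibition of 40% or more at the single tested concentration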;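 also: wild-type TIM10 isogenic control strain grown at permissive 25 °C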
tim10-1 conf – confirmation of tim10-1 mutant yeast growth inhibitors; shares compounds with tim10-1 inh; S. cerevisiae tim10-1 ts strain growth, BacTiter-Glo, 24 h; inhibition, % at 20 µM; 7,400 tested, 56% active;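 active = inhibition of yeast growth at or above a set limit in either of two repeat tests at 20 µM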;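 also: tim10-1 mutant grown at permissive 25 °C to find synthetic lethal compounds; 0% = DMSO yeast wells and 100% = medium wells without yeast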
TIM10 conf – TIM10 yeast growth inhibition, confirmed. 4,600 tested, 63% active. inhibition, % at 10 µM. S. cerevisiae tim10 strain growth, BacTiter-Glo luminescence, 24 h. shares compounds with TIM10 inh;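 active = inhibition of yeast growth at or above a set limit in either of two replicates at 10 µM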;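 also: this counterscreen used the strain with wild-type TIM10; 0% = yeast with DMSO and 100% = medium wells lacking yeast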
Numbers without * were called inactive; x = no result given.

SMILES	NALP1 yeast inh	tim23-1 inh	NLRP3 yeast inh	tim10-1 inh	TIM10 inh	tim10-1 conf	TIM10 conf
C=CCOc1ccc(/C=N/O)cc1Cl	16.5	18.2	12.9	-0.1	-15.1	x	x
CCC1CCCCN1S(=O)(=O)c1ccc(C(=O)Nc2nnc(C3CC3)o2)cc1 (stereo unspecified)	12.7	29.0	-5.3	39.8	28.1	x	x
Cc1ccc(-c2cc(C(=O)N3CCN(c4ncccn4)CC3)c3ccccc3n2)cc1	12.7	30.1	4.6	45.4*	44.5*	22.3	11.2
CC(=O)Nc1cccc(NC(=O)Cc2ccc3ccccc3c2)c1	27.4	10.0	4.0	12.0	20.3	x	x
CC(C)Oc1ccc(C(=O)NC2(C(F)(F)F)NC(=O)N(CCCc3ccccc3)C2=O)cc1 (stereo unspecified)	28.7	42.7	4.6	42.8*	4.0	30.4	x
Cc1cc(N/N=C/c2ccccc2O)nc(-c2ccccc2O)n1	23.7	31.9	21.6	50.5*	40.8*	32.0*	4.3
O=C(CSc1nnc(-c2ccccc2F)n1C1CCCCC1)Nc1cc(C(=O)O)ccc1Cl	x	13.6	-7.1	-3.2	19.3	x	x
COC(=O)/C(=C\c1ccc([N+](=O)[O-])o1)NC(=O)c1ccccc1	-8.7	6.3	-6.4	45.0*	43.6*	40.1*	31.8*
O=c1c2cccc3c2c(nn1CN1CCOCC1)-c1ccccc1-3	28.1	25.1	-2.2	52.9*	41.1*	24.6	51.5*
O=C(Nc1nc2ccc(Cl)cc2s1)C1CC1	x	32.7	-11.5	40.6*	45.9*	42.8*	46.2*
O=C(c1cccc(Br)c1)c1cn(-c2ccccc2)nc1C(=O)c1ccccc1	22.2	18.5	9.9	25.8	20.8	x	x
N#Cc1c(NCCCO)nc(NCc2ccccc2)c2c1CCN(Cc1ccccc1)C2	-0.8	14.0	12.8	38.0	12.5	x	x
Cc1cccc(N/C=C/c2onc(C)c2[N+](=O)[O-])c1	15.4	1.4	16.4	12.8	5.5	x	x
C/C=C/C(=O)OCC(=O)Nc1ccc(SC(F)F)cc1	13.5	26.2	-11.1	25.2	9.5	x	x
Cc1nn(-c2ccc(C(=O)N3CCN(S(=O)(=O)c4ccccc4C(F)(F)F)CC3)cc2)c(C)c1Cl	x	14.2	23.7	11.2	20.2	x	x
N/C(=N\OC(=O)Nc1ccccc1)c1ncc(C(F)(F)F)cc1Cl	-1.9	44.7	-0.8	25.7	25.0	x	x
C#CCNC(=O)C1=C[C@@H](c2ccc(Br)cc2)C[C@@H](OCCCCO)O1	2.7	19.5	24.8	-1.7	9.7	x	x
C=C1CCC[C@]2(C)C[C@H]3OC(=O)C(CNC(C)(CO)CO)[C@H]3CC12 (stereo partly specified)	-2.7	43.8	-68.0	50.8*	43.4*	51.9*	50.2*
O=C(Nc1cccc(Cl)c1Cl)C1CCN(C(=O)c2cccs2)CC1	21.3	9.2	38.4	4.5	-15.4	x	x
Cc1cccc(S(=O)Cc2ccc(C(=O)N3CCN(C(=O)c4ccco4)CC3)o2)c1 (stereo unspecified)	-18.0	-5.2	10.0	9.1	0.9	x	x
CCOc1cc(C(=O)O/N=C(\N)c2ccc([N+](=O)[O-])cc2)cc(OCC)c1OCC	-0.4	15.8	0.0	60.6*	45.8*	48.5*	42.0*
C=C(C)C1CC=C(C)/C(=N/NC(=O)c2ccc(NC(=O)c3cccc(C)c3)cc2)C1 (stereo unspecified)	-6.7	-25.5	5.8	-1.2	-40.3	x	x
C/C(CCS(=O)(=O)c1ccccc1)=N/O	-4.4	12.2	10.9	14.0	3.3	x	x
COc1cc(C(=O)N/N=C/c2coc3ccccc3c2=O)cc(OC)c1OC	-11.1	33.0	2.7	20.1	9.4	x	x
COCCn1cnnc1SCC(=O)Nc1ccc(N2CCCCC2)cc1	x	-2.7	8.6	-10.2	-1.1	x	x
SMILES	NALP1 yeast inh	tim23-1 inh	NLRP3 yeast inh	tim10-1 inh	TIM10 inh	tim10-1 conf	TIM10 conf
Cc1nnc(NC(=O)CSc2nccn2Cc2ccccc2)s1	-4.2	-0.5	2.7	-15.5	-7.3	x	x
CC1(c2nnc(-c3cccc(Cl)c3)o2)CC(c2cccnc2)=NO1 (stereo unspecified)	x	9.7	20.8	-29.5	4.4	x	x
CCOc1ccc(C(=O)N2CCN(c3cccc(C)c3C)CC2)cc1	-14.8	43.4	4.2	45.2*	42.3*	32.6*	32.5*
Cc1ccc(-n2nnnc2C(Cl)(Cl)c2nnnn2-c2ccc(C)cc2)cc1	-16.0	47.6	49.5	45.2*	62.2*	14.8	75.2*
CN(C)CCCN(C(=O)c1ccc2ccccc2c1)c1nc2cc3c(cc2s1)OCO3	13.6	21.3	46.2	50.3*	46.1*	42.5*	35.0*
O=C(NC(=S)Nc1nc2c(s1)CSc1ccccc1-2)c1ccccc1	-1.5	45.2	35.1	48.2*	44.0*	18.9	29.9*
Cc1cc(N/N=C/c2ccc(O)cc2O)nc(-c2ccccc2O)n1	-3.5	x	x	x	x	x	x
Cc1cccc(N2CCN(C(=O)c3ccc(Cl)c(S(=O)(=O)NCc4ccco4)c3)CC2)c1C	-4.4	44.0	11.3	44.8*	50.5*	39.0*	39.9*
CC(C)(C)n1nnnc1SCC(=O)Nc1nn(-c2ccccc2)nc1C(N)=O	3.1	14.2	-1.9	24.6	8.5	x	x
Cc1ccc(NC(NC(=O)c2cccs2)C(Cl)(Cl)Cl)cc1C (stereo unspecified)	16.4	30.2	-3.9	53.9*	58.5*	44.0*	-16.2
NC(=O)C1CCN(C(=O)c2ccc(OCC(=O)Nc3cccc(C(F)(F)F)c3)cc2)CC1	x	7.4	5.9	11.6	15.2	x	x
O=c1[nH][nH]c(-c2ccccc2O)c1C(C[N+](=O)[O-])c1ccc(Cl)cc1Cl (stereo unspecified)	70.5*	36.7	16.1	55.2*	42.2*	30.1*	-4.5
O=C(Nc1ccccc1)Nc1ccccc1NS(=O)(=O)c1cccs1	24.4	7.2	-5.2	5.2	1.3	x	x
CCOC(=O)c1c(N2C(=O)C=CC2=O)sc(C)c1C	53.2*	19.5	5.0	47.2*	76.9*	44.2*	72.2*
COc1ccc(OCC(=O)Nc2ccc(N3CCN(C(=O)c4ccccc4)CC3)c(Cl)c2)cc1	16.1	39.7	24.8	59.9*	43.9*	58.2*	56.8*
N#CCCN(Cc1ccccc1)C(=S)NC(=O)c1ccccc1	25.4	32.5	12.3	40.1*	37.6	27.6	x
CCOC(=O)c1sc(NC(=O)CCN2CCCCCC2)c(C(=O)OCC)c1C	-15.1	10.1	-4.7	60.8*	44.1*	51.1*	42.7*
COCCCNC(=O)c1ccc2c3c(onc13)-c1ccccc1C2=O	5.7	43.6	37.9	53.3*	43.3*	41.6*	41.2*
c1csc(C2Nc3cccc4cccc(c34)N2)c1	26.7	40.3	10.7	53.1*	48.3*	51.6*	-2.0
O=S(=O)(NCCNc1ncc(C(F)(F)F)cc1Cl)C(F)(F)F	-6.0	46.7	-11.1	54.7*	44.7*	45.6*	13.1
Cc1ccc(NC(=S)N(CCN2CCOCC2)Cc2ccccc2F)cc1Cl	-3.2	6.0	-2.6	36.6	35.1	x	x
CCCc1ccc(C(C)NC(=S)NCc2ccc(F)cc2)cc1 (stereo unspecified)	18.0	9.5	22.2	31.4	22.8	x	x
CO/N=C/c1ccc(OC)c(Oc2nc(OC)cc(OC)n2)c1	1.6	15.5	2.1	18.3	0.5	x	x

Screening results: PubChem BioAssay, Sanford-Burnham Center for Chemical Genomics
